According to ChEMBL document CHEMBL3433997, “St. Jude Leishmania screening dataset” (2016):

Each compound was assayed against Hexose transporter 1 (Plasmodium falciparum) (UniProt O97467) (assay: ST_JUDE_LEISH: Cytotoxicity at 2uM final concentration against transgenic Leishmania Mexicana promastigotes LmPfHT that are glucose transport deficient and complemented with the Plasmodium falciparum hexose transporter. Activity is measured by DNA content using SYBR green in vitro).
Type: functional
`c1cc(CN2CCCCC2)cc(OCCCNc2ccnc3ccccc23)c1` showed an inhibition of 7.87%. `C[C@@H]([C@@H](CCCCc1ccccc1)C(=O)N[C@H](C(=O)Nc1cccnc1)C(C)(C)C)N(O)C=O` gave an inhibition of -1.56%. `c1nc(CCNc2nc(Nc3ccc4c(c3)OCO4)nc(NC3CCCC3)n2)c[nH]1` gave an inhibition of 2.73%. `Cc1cc2c(cc1C(F)(F)F)N(C(=O)Nc1ccc(C(=O)NCCN3CCCC3)cc1)CC2` gave an inhibition of 1.86%. `Cc1ccc(NC(=O)NC2CCN(c3ccnc4cc(Cl)ccc34)C2)cc1` (stereo not given) showed an inhibition of 4.46%. Work on `CN(C(=O)c1ccccc1)C1c2cc(C#N)ccc2OC(C)(C)C1O` (stereo not given) yielded an inhibition of 0.76%. Work on `Fc1ccc2[nH]c(-c3ccc(-c4ccc(CNCc5cnn(-c6ccccc6)n5)cc4)cc3)nc2c1` yielded an inhibition of -1.57%. `Cn1cncc1-c1cc2c(Nc3ccc(OCc4ccccc4)cc3)ncnc2cn1` showed an inhibition of 5.99%. `CC(C)N1CCN(C(CN2CCN(CCCOc3cccc4ccccc34)CC2)c2ccc(F)cc2)CC1` (stereo not given) was tested, and the inhibition was 0.92%. With `CC(=O)c1sc(NC(=O)Nc2ccc(C)cc2C)nc1C` the inhibition was 8.74%. Work on `CN1CCN(CC(=O)Nc2ccc(-c3ccc(-c4nc5cc(C(F)(F)F)ccc5[nH]4)s3)cc2)CC1` yielded an inhibition of 1.22%. Work on `CC(CCc1ccccc1)NCC(O)c1ccc2c(c1)S(=O)(=O)c1ccccc1N2` (stereo not given) yielded an inhibition of 1.25%. Compound `O=C(CCN1C(=O)c2ccccc2C1=O)N1CCN(CC=Cc2ccccc2)CC1` has an inhibition of -1.32%. With `O=C(Nc1cccc(-c2cccc(CN3CCCC3)c2)c1)c1cccc(Cl)c1` the inhibition was 2.72%. In the case of `CN1CCC(C(=O)N(Cc2ccc(-c3ccc(CNCCc4ccc(S(C)(=O)=O)cc4)cn3)cc2)C2Cc3ccccc3C2)CC1`, the inhibition is reported as -0.29%. `C=CCOC(=O)N1CCC(CNCc2ccc(-c3ccc(-c4nc5cc(C(F)(F)F)ccc5[nH]4)cc3)cc2)C1` (stereo not given) gave an inhibition of -0.38%. For `CS(=O)(=O)CCNc1cc(N2CCc3ncnc(Nc4ccc(OCc5cccc(F)c5)c(Cl)c4)c3C2)ncn1`, the inhibition was 0.75%. `CC(C)(C)c1ccc(-c2nc3c(ccc4nc(N)nc(N)c43)[nH]2)cc1` was tested, and the inhibition was -1.54%. `COc1ccc(C2(CNCC(O)c3cccc([N+](=O)[O-])c3)CCCC2)cc1OC` (stereo not given) was tested, and the inhibition was 4.72%. Compound `Oc1ccc(CCCNc2nc(NCc3ccccc3-c3ccccc3)nc(NC3CCNCC3)n2)cc1` has an inhibition of -0.26%. With `CC(C)COc1ccc(C(O)C(CN2CCCCC2)c2ccccc2)cc1` (stereo not given) the inhibition was 1.93%. In the case of `CCn1cnc2c(N3CCCCS3(=O)=O)cc(C(=O)N[C@@H](Cc3ccccc3)[C@H](O)CNC3CCOCC3)cc21`, the inhibition is reported as 2.96%. Work on `CC(C)C[C@H](NC(=O)OC(C)(C)C)C(=O)Nc1ccc(Cc2ccc(NC(=O)[C@H](CC(C)C)NC(=O)OC(C)(C)C)cc2)cc1` yielded an inhibition of 3.22%. `COc1ccc2ncc(Cl)c(N3CCC(CCNCc4ccc5c(n4)NC(=O)CS5)CC3)c2c1` showed an inhibition of 0.92%. In the case of `O=C(N[C@H]1CCN(Cc2ccc(OCCCN3CCCCC3)cc2)C1)c1cc(Cl)cc(Cl)c1`, the inhibition is reported as 7.28%. For `CCS(=O)(=O)c1ccc(-c2cnc3[nH]cc(-c4ccc(N)cc4)c3c2)cc1`, the inhibition was 21.7%. Work on `CC(C)n1ncc2c(C(=O)N3CCCc4ccccc43)cc(-c3ccccc3)nc21` yielded an inhibition of 2.95%. For `Cc1ccc(CON2C(=N)N=C(N)NC2(C)C)cc1C`, the inhibition was 3.55%. For `Nc1ncc(-c2ccc(F)cc2)c2ccc(-c3cccc(F)c3)cc12`, the inhibition was 5.19%. `CC(C)C[C@H](NC(=O)c1cc(-c2ccc(C(C)(C)C)cc2)no1)C(=O)O.CC(C)C[C@H](NC(=O)c1conc1-c1ccc(C(C)(C)C)cc1)C(=O)O` was tested, and the inhibition was 0.89%. In the case of `COc1ccc(CN2CCCN(Cc3cccc(C(=O)Nc4ccc(C(C)(C)C)cc4)c3)CC2)cc1`, the inhibition is reported as 5.46%. In the case of `COc1ccc2nccc([C@@H](O)CN3CCC(NCCOc4cccc(F)c4F)CC3)c2c1`, the inhibition is reported as 4.96%. For `O=C(/C=C/c1ccc(Cl)c(Cl)c1)N1CCC(CCCN2CCC(c3c[nH]c4ccc(O)cc34)CC2)CC1`, the inhibition was 17.4%. `O=C(NC1CC1)c1ccc(N2CCC(Cc3ccccc3)CC2)c([N+](=O)[O-])c1` showed an inhibition of 0.86%. With `CCc1c(C(=O)NC2CCC(N3CCC(c4ccccc4OC)CC3)CC2)[nH]c2ccc(OC)cc12` (stereo not given) the inhibition was 2.5%. In the case of `Cc1cc2nc(-c3ccc(C(=O)NCc4cccc(C(F)(F)F)c4)cc3)[nH]c2cc1C`, the inhibition is reported as -2.94%. `Cc1cccc(NC(=O)Nc2cccc(-c3ccc(-c4nc5cc(C(F)(F)F)ccc5[nH]4)cc3)c2)c1` showed an inhibition of 2.01%. `COc1ccc2nccc(N/N=C/c3cccc([N+](=O)[O-])c3)c2c1` showed an inhibition of 2.68%. Compound `CC(C)Nc1nc(NC2CCCCC2)nc(N2CCCCCCC2)n1` has an inhibition of 17.4%. For `COc1cc(OC)c2c(C)cc(NCCCn3ccnc3)nc2c1`, the inhibition was 3.68%.

The compounds below were run against Glucose transporter (Leishmania mexicana) (UniProt O61059) (assay: ST_JUDE_LEISH: Cytotoxicity at 2uM final concentration against transgenic Leishmania Mexicana promastigotes LmGT2 that are glucose transport deficient and complemented with the L. Mexicana glucose transporter 2. Activity is measured by DNA content using SYBR green in vitro).
Type: functional
In the case of `c1cc(CN2CCCCC2)cc(OCCCNc2ccnc3ccccc23)c1`, the inhibition is reported as 5.12%. In the case of `C[C@@H]([C@@H](CCCCc1ccccc1)C(=O)N[C@H](C(=O)Nc1cccnc1)C(C)(C)C)N(O)C=O`, the inhibition is reported as 2.12%. `c1nc(CCNc2nc(Nc3ccc4c(c3)OCO4)nc(NC3CCCC3)n2)c[nH]1` showed an inhibition of 0.99%. Compound `Cc1cc2c(cc1C(F)(F)F)N(C(=O)Nc1ccc(C(=O)NCCN3CCCC3)cc1)CC2` has an inhibition of -0.08%. For `Cc1ccc(NC(=O)NC2CCN(c3ccnc4cc(Cl)ccc34)C2)cc1` (stereo not given), the inhibition was 2.34%. With `CN(C(=O)c1ccccc1)C1c2cc(C#N)ccc2OC(C)(C)C1O` (stereo not given) the inhibition was 0.38%. With `Fc1ccc2[nH]c(-c3ccc(-c4ccc(CNCc5cnn(-c6ccccc6)n5)cc4)cc3)nc2c1` the inhibition was -1.56%. With `Cn1cncc1-c1cc2c(Nc3ccc(OCc4ccccc4)cc3)ncnc2cn1` the inhibition was 1.66%. `CC(C)N1CCN(C(CN2CCN(CCCOc3cccc4ccccc34)CC2)c2ccc(F)cc2)CC1` (stereo not given) was tested, and the inhibition was 4.19%. `CC(=O)c1sc(NC(=O)Nc2ccc(C)cc2C)nc1C` gave an inhibition of 3.63%. `CN1CCN(CC(=O)Nc2ccc(-c3ccc(-c4nc5cc(C(F)(F)F)ccc5[nH]4)s3)cc2)CC1` gave an inhibition of 1.13%. `CC(CCc1ccccc1)NCC(O)c1ccc2c(c1)S(=O)(=O)c1ccccc1N2` (stereo not given) gave an inhibition of 2.14%. `O=C(CCN1C(=O)c2ccccc2C1=O)N1CCN(CC=Cc2ccccc2)CC1` was tested, and the inhibition was -1.76%. With `O=C(Nc1cccc(-c2cccc(CN3CCCC3)c2)c1)c1cccc(Cl)c1` the inhibition was 4.9%. `CN1CCC(C(=O)N(Cc2ccc(-c3ccc(CNCCc4ccc(S(C)(=O)=O)cc4)cn3)cc2)C2Cc3ccccc3C2)CC1` gave an inhibition of -0.85%. `C=CCOC(=O)N1CCC(CNCc2ccc(-c3ccc(-c4nc5cc(C(F)(F)F)ccc5[nH]4)cc3)cc2)C1` (stereo not given) was tested, and the inhibition was 1.41%. `CS(=O)(=O)CCNc1cc(N2CCc3ncnc(Nc4ccc(OCc5cccc(F)c5)c(Cl)c4)c3C2)ncn1` was tested, and the inhibition was 0.08%. In the case of `CC(C)(C)c1ccc(-c2nc3c(ccc4nc(N)nc(N)c43)[nH]2)cc1`, the inhibition is reported as -2.76%. `COc1ccc(C2(CNCC(O)c3cccc([N+](=O)[O-])c3)CCCC2)cc1OC` (stereo not given) was tested, and the inhibition was 3.66%. For `Oc1ccc(CCCNc2nc(NCc3ccccc3-c3ccccc3)nc(NC3CCNCC3)n2)cc1`, the inhibition was -0.11%. Work on `CC(C)COc1ccc(C(O)C(CN2CCCCC2)c2ccccc2)cc1` (stereo not given) yielded an inhibition of 3.27%. With `CCn1cnc2c(N3CCCCS3(=O)=O)cc(C(=O)N[C@@H](Cc3ccccc3)[C@H](O)CNC3CCOCC3)cc21` the inhibition was 3.34%. With `CC(C)C[C@H](NC(=O)OC(C)(C)C)C(=O)Nc1ccc(Cc2ccc(NC(=O)[C@H](CC(C)C)NC(=O)OC(C)(C)C)cc2)cc1` the inhibition was 2.99%. `COc1ccc2ncc(Cl)c(N3CCC(CCNCc4ccc5c(n4)NC(=O)CS5)CC3)c2c1` was tested, and the inhibition was 3.01%. For `O=C(N[C@H]1CCN(Cc2ccc(OCCCN3CCCCC3)cc2)C1)c1cc(Cl)cc(Cl)c1`, the inhibition was 2.29%. Work on `CCS(=O)(=O)c1ccc(-c2cnc3[nH]cc(-c4ccc(N)cc4)c3c2)cc1` yielded an inhibition of 16.2%. For `CC(C)n1ncc2c(C(=O)N3CCCc4ccccc43)cc(-c3ccccc3)nc21`, the inhibition was 3.97%. `Cc1ccc(CON2C(=N)N=C(N)NC2(C)C)cc1C` showed an inhibition of 3.93%. Work on `Nc1ncc(-c2ccc(F)cc2)c2ccc(-c3cccc(F)c3)cc12` yielded an inhibition of 2.72%. Work on `CC(C)C[C@H](NC(=O)c1cc(-c2ccc(C(C)(C)C)cc2)no1)C(=O)O.CC(C)C[C@H](NC(=O)c1conc1-c1ccc(C(C)(C)C)cc1)C(=O)O` yielded an inhibition of 0.84%. `COc1ccc(CN2CCCN(Cc3cccc(C(=O)Nc4ccc(C(C)(C)C)cc4)c3)CC2)cc1` was tested, and the inhibition was 3.17%. With `COc1ccc2nccc([C@@H](O)CN3CCC(NCCOc4cccc(F)c4F)CC3)c2c1` the inhibition was -0.41%. Compound `O=C(/C=C/c1ccc(Cl)c(Cl)c1)N1CCC(CCCN2CCC(c3c[nH]c4ccc(O)cc34)CC2)CC1` has an inhibition of 14%. For `O=C(NC1CC1)c1ccc(N2CCC(Cc3ccccc3)CC2)c([N+](=O)[O-])c1`, the inhibition was 3.45%. `CCc1c(C(=O)NC2CCC(N3CCC(c4ccccc4OC)CC3)CC2)[nH]c2ccc(OC)cc12` (stereo not given) showed an inhibition of 0.22%. `Cc1cc2nc(-c3ccc(C(=O)NCc4cccc(C(F)(F)F)c4)cc3)[nH]c2cc1C` was tested, and the inhibition was -2.9%. Compound `Cc1cccc(NC(=O)Nc2cccc(-c3ccc(-c4nc5cc(C(F)(F)F)ccc5[nH]4)cc3)c2)c1` has an inhibition of 1.66%. `COc1ccc2nccc(N/N=C/c3cccc([N+](=O)[O-])c3)c2c1` was tested, and the inhibition was 4.33%. Work on `CC(C)Nc1nc(NC2CCCCC2)nc(N2CCCCCCC2)n1` yielded an inhibition of 11.6%. `COc1cc(OC)c2c(C)cc(NCCCn3ccnc3)nc2c1` gave an inhibition of 0.88%.
